An excerpt weighted towards active compounds, which were near 0.81% of everything screened.
TRPML1 agonist: qHTS for Agonists of the Human Mucolipin Transient Receptor Potential 1 (TRPML1); TRPML1-expressing cells, Ca2+ dye fluorescence, FDSS; activation, % (concentration not given with the values); AID 624414, 2012; Mucolipin-1 (Homo sapiens), Q9GZU1; 0.12% of 410,000 active; in the data active means activation above about 50%; further: 0% is about no effect
Target sequence (Q9GZU1 whole entry, looked up): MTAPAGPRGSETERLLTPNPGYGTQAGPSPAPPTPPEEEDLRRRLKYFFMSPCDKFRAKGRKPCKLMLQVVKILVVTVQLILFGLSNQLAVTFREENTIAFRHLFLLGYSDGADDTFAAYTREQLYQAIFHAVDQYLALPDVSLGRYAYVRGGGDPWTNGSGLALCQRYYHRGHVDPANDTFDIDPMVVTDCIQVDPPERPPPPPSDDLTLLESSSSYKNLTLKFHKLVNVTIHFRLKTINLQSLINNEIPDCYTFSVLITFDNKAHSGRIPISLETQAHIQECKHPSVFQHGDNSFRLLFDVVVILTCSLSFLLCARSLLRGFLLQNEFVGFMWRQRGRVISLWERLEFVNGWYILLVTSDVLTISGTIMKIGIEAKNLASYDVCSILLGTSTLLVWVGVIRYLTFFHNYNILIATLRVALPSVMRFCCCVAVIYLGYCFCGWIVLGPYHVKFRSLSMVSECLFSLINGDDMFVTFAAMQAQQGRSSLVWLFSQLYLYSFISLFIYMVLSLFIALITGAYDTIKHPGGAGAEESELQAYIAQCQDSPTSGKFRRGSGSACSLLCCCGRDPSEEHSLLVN
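Cells: TRPML1-DL, 1X Tet inducer, ~16 h at 37 degrees C/5% CO2. Dye: ABD Ca8 no-wash + quencher, 45-90 min RT. Read: 10 s baseline, compound add, 110 s agonist phase; 54-4 EC80 (4uM final), 110 s antagonist phase.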
TRHR PAM: qHTS for Small Molecule Agonists and Allosteric Enhancers of Human TRH Receptor: Primary Screen for Enhancers. TRHR cells, fluo-8 calcium fluorescence, EC20 TRH enhancement. Thyrotropin-releasing hormone receptor (Homo sapiens), P34981. enhancement, % at 2 µM. AID 493056, 2011. 0.66% of 360,000 active; in the data active means enhancement above about 30%; further: 0% is about no effect
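TRHR-expressing cells loaded with fluo-8 calcium dye were read kinetically (ex 480/em 530) during compound addition, then stimulated with an EC20 of TRH (10 nM final). Enhancement of the Gq-mediated intracellular calcium response was scored.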
TRHR agonist: qHTS for Small Molecule Agonists and Allosteric Enhancers of Human TRH Receptor: Primary Screen for Agonists | Thyrotropin-releasing hormone receptor (Homo sapiens), P34981 | TRHR cells, calcium flux fluo-8, FDSS agonist mode | activation, % at 2 µM | 0.18% of 360,000 active | AID 493084, 2011; in the data active means activation above about 30%; further: 0% is about no effect
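TRHR-expressing cells loaded with fluo-8 calcium dye; 23 nL library compound pin-transferred, kinetic FDSS fluorescence (Ex 480/Em 530) recorded about 180 s for agonist-induced calcium release, before a 10 nM TRH EC20 addition for potentiator mode.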
TRPML1 inh: qHTS for Inhibitors of the Human Mucolipin Transient Receptor Potential 1 (TRPML1); Mucolipin-1 (Homo sapiens), Q9GZU1; TRPML1-inducible cells, Ca2+ dye fluorescence, FDSS; active compounds read low; inhibition of EC80 agonist-evoked calcium signal; activity change, negative = inhibition, % (concentration not given with the values); 0.02% of 390,000 active; AID 624415, 2012; in the data active means activity change below about -50%;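 further: stimulus is agonist 54-4 at its EC80 concentration; on the % scale 0 is the no-effect control and ±100 the full control effect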
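TRPML1-DL cells, Tet-induced overnight (~16 h, 37 °C) at 1,500 cells/well, were loaded with Ca8 no-wash dye plus quencher for 45-90 min at room temperature. Compounds were pinned during FDSS kinetic reading; agonist 54-4 at EC80 (4 uM final) then added.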
Numbers without * were called inactive; ? = inconclusive; · = not tested or not shown; ! = not confirmed by another sample.

SMILES	TRPML1 agonist	TRHR PAM	TRHR agonist	TRPML1 inh
CCCOc1ccccc1C1C(C(=O)Nc2ccccc2)=C(C)Nc2nnnn21 (stereo not given)	9	49*	-1	1
O=C(c1cc(C2CC2)nn1-c1ccccc1)N1CCN(c2ccc(O)cc2)CC1	1	30*	-1	24
Fc1cc(F)cc(Nc2nc(NC3CCCC3)nc(C3CO3)n2)c1 (stereo not given)	·	-9	4	·
COc1ccc(CCn2cc(C#N)c(=O)[nH]c2=O)cc1OC	-1	38*	1	11
COc1ccc(C(=O)NC2(C(F)(F)F)C(=O)NC(C)=C2C#N)cc1 (stereo not given)	3	41*	0	8
O=C(N/C(=C\c1ccccc1)C(=O)N1CCOCC1)c1ccco1	0	30*	-1	-15
COc1ccc(C2C=C(c3cccs3)Nc3nc(CCCO)nn32)cc1 (stereo not given)	·	0	99*	·
CCOC(=O)c1oc2ccc(S(=O)(=O)n3nc(-c4ccc(C)cc4)cc3N)cc2c1C	-1	42*!	1	-11
Cc1ccc2c(/C=C/c3ccc(N(C)C)cc3)ccnc2c1	17	·	·	·
C/C(=N\NC(=O)c1c(C)nc2ccccn12)c1ccc(O)cc1O	1	40*	3	-8
CCc1nc(N2CCC3(CC2)OCCO3)c2nnn(Cc3ccccc3)c2n1	6	37*	1	46
COc1ccc(OCCSc2ncccn2)cc1	0	31*	-1	-8
C=CCN(C)CC/C=C1\c2ccccc2CSc2ccccc21	0	-7	2	-2
O=C1c2ccccc2S(=O)(=O)c2cc(C(=O)N(c3ccccn3)c3ccccn3)ccc21	64*	40*	70*	-6
O=C1CC(c2ccsc2)c2ccc3ccccc3c2N1 (stereo not given)	1	37*	0	46
CCOc1cc(/C=C2\SC(=S)N(C(C(=O)O)c3ccccc3)C2=O)ccc1O (stereo not given)	·	2	-1	·
Cc1nc2c(-c3ccccc3)c(C)nn2c(SCC(N)=O)c1Cc1ccccc1	-1	34*	0	-5
Clc1ccc(-c2nnc3n2CCCS3)cc1	-1	34*	-1	2
Cc1ccc(C)c(OCc2nnc(N)s2)c1	-1	35*	0	-14
CC1CCN(CC(=O)N2c3ccccc3CC2C)CC1 (stereo not given)	0	0	-2	7
Cc1ccc(-c2nc3ccccc3[nH]2)s1	-1	35*	-1	-2
Cc1ccc(C(C)C)cc1OCC(=O)Nc1nnc(C2CC2)s1	2	·	·	13
Cc1ccc(CNCc2cn[nH]c2-c2ccc(C)cc2)cc1	0	·	·	·
CCOc1ccc(NC(=O)CC2C(=O)N(c3ccc(C)cc3)C(=O)N2Cc2ccc(OC)cc2)cc1 (stereo not given)	1	45*	0	4
CCCCCCc1cc2cc(S(=O)(=O)c3ccc(C)cc3)c(=O)oc2cc1O	8	47*	29	-4
SMILES	TRPML1 agonist	TRHR PAM	TRHR agonist	TRPML1 inh
CCOC(=O)c1cnc2c(-c3ccccc3)cnn2c1N	0	-8	0	-5
CN(C)c1ccc(/C=C(\C#N)C(=O)c2ccccc2)cc1	72*	29	138*	?
O=C(CCn1nnc2ccccc21)Nc1nnc(COc2ccccc2F)s1	-1	32*	0	5
CN(C)c1ccc(/C=C(/C#N)C(=O)NCc2ccccc2)o1	20	-2	43*	3
Cc1cc(/C=C2\C=Cc3ccccc32)cc(C)c1N	0	·	·	·
O=C(Cc1cccs1)N=Nc1c(O)[nH]c2ccc(Br)cc12	3	1	0	-6
Cc1ccc(C)c(NC(=O)CSc2nnc(-c3ccco3)o2)c1	-1	32*	0	-22
Cc1ccccc1NC(=O)COc1ccccc1C(=O)Nc1ccccc1	1	·	·	·
O=C(O)/C=C/c1ccc2noc(-c3ccccc3)c2c1	-1	32*	1	-2
O=C(NCCCn1ccnc1)c1cccc(S(=O)(=O)Nc2ccc(Br)cc2)c1	0	36*	0	-5
O=CN1CCN(C(=S)NC(=O)c2ccc(Cl)cc2)CC1	0	39*	0	12
Cc1cc(NC(=O)c2c(Cl)cccc2Cl)no1	2	30*	-1	-12
CCN1/C(=C/c2ccc3cc(C)ccc3[n+]2CC)Sc2ccccc21	?	25	50*	-6
CCCCNC(=O)c1cc2c(=O)n3cccc(C)c3nc2n1C	·	-1	0	·
CCC(C)NS(=O)(=O)c1ccc(NC(=O)C(Sc2ccccc2)c2ccccc2)cc1 (stereo not given)	1	-1	1	11
Cc1ccccc1NC(=O)Nc1nnc(Cc2ccc([N+](=O)[O-])cc2)s1	0	40*	1	16
Cc1nc2sc(C(c3ccco3)N3CC(C)OC(C)C3)c(O)n2n1 (stereo not given)	0	31*	0	11
Cc1cc(C)n(CC(O)COc2ccc(C(C)C)c(C)c2)n1 (stereo not given)	-1	34*	-3	-9
O=C(O)CCC(=O)N1N=C(c2ccccc2)CC1c1ccc2nccnc2c1 (stereo not given)	0	-4	1	-7
CCN(CC)c1ccc2c(c1)OC(N)=C(C#N)C2c1cccnc1 (stereo not given)	70*	-3	23	6
Cc1cc(N2CCOCC2)nc(NCc2ccccc2)n1	80*	-1	0	-7
CC1CCCCN1C(=O)c1ccc(Br)o1 (stereo not given)	-1	32*	0	-5
Nc1c(C(=O)C2CC2)sc2nc(-c3cccs3)cc(C(F)(F)F)c12	17	10	53*	8
Cc1ccccc1Cn1ccc(NC(=O)CCSc2nc(-c3ccco3)cc(C(F)(F)F)n2)n1	2	-4	0	13
Cc1noc(C)c1COc1ccc(C(=O)O)cc1	0	32*	0	-20
SMILES	TRPML1 agonist	TRHR PAM	TRHR agonist	TRPML1 inh
Cc1occc1-c1nnc(SCC(=O)Nc2ccccn2)o1	0	39*	0	-1
CC(=O)Oc1ccccc1C(=O)Oc1ccccc1C(=O)O	-1	-5	0	6
CCCC[n+]1c(/C=C/c2ccc(N(C)C)cc2)sc2ccccc21	4	·	·	·
CCOC(=O)c1ccccc1NC(=O)CN(c1ccc(OCC)cc1)S(C)(=O)=O	·	35*	0	·
COc1ccc(Nc2ccc(N3C(=O)CCCC3=O)cc2[N+](=O)[O-])cc1OC	-1	-2	0	14
N#C/C(=C/c1ccccc1)C(=O)NCc1ccccc1	1	-6	0	-4
CC(=O)c1ccc(-c2csc3ncnc(Sc4nnnn4C)c23)cc1	·	3	0	·
CCCN1CNc2c(c(=O)[nH]c(=S)n2CCc2ccc(C)c(C)c2)C1	-1	·	·	·
CC1(C)CN(c2ccc(Br)cc2Br)C1=O	1	5	0	0

Source: PubChem BioAssay
